HTT-AS promoter: activates huntingtin-antisense promoter activity; HEK293 HTT-AS promoter firefly luciferase reporter, 24 h; response scale: percent change from vehicle, -100% = no light; Potency, µM (series often up to 57.5 µM), inactives show top-dose activity change, positive = activation, hits mostly activators; actives 0.24% (n = 48,000); AID 1508624; also: nearly all actives have a fitted effect of over 55% in size
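HEK293 luciferase promoter-reporter cells (2,500/well) plated 24 h, then compounds added at up to 57.5 uM final for 24 h at 37 °C. Firefly luminescence by Dual-Glo, normalized to vehicle (0%) and zero RLU (-100%).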
HTT promoter inh: HTT promoter inhibition. HEK293 HTT promoter firefly luciferase reporter, 24 h. AID 1508623. actives 0.93% (n = 48,000). Potency, µM (doses to about 57.5 µM), without a hit: top-dose activity change, negative = inhibition, hits mostly inhibitors; also: nearly all actives have a fitted effect of over 50% in size
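Quantitative HTS used concentration series of up to 57.5 uM final on HEK293 luciferase reporter cells, 24 h at 37 degrees C. Readout was Dual-Glo firefly luminescence.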
GALC G270D act: galactocerebrosidase G270D activity enhancement, cell-based; P54803; actives 0.1% (n = 45,000); 145M-Twi-hGALC-G270D cells, HMU-beta-Gal fluorescence, 48 h; AID 1159614; Potency, µM (titrated, usually from 57.5 µM), most hits filed as activators; also: 0% is about no effect; nearly all actives have a fitted effect of over 65% in size
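qHTS, 1536-well; 145M-Twi-hGALC-G270D cells (WT line also made) in DMEM/F12 + 10% FBS; compound incubation on live cells; HMU-β-gal 0.1 mM final, pH 5.2, NaTC; carbonate stop; fluorescence increase = enhanced residual activity.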
NTMT1 inhibitor: blocks human N-terminal methyltransferase 1 activity | Q9BV86 | NTMT1 MTase-Glo SAH luminescence, purified enzyme | Potency, µM (doses to about 114 µM), for inactives: at the highest dose activity change, negative = inhibition, actives largely listed as inhibitors | actives 2.5% (n = 59,000);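 also: plate controls were DMSO vehicle for no effect and no enzyme for full effect; nearly all actives have a fitted effect of over 65% in size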
Target sequence (Q9BV86 whole entry, looked up): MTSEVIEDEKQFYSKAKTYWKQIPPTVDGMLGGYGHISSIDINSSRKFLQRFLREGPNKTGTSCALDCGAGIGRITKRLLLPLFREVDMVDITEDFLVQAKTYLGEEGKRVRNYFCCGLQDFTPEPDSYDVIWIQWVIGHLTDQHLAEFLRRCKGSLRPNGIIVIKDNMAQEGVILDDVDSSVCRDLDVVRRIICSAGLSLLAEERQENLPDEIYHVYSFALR
* = called active by the depositor; i = inactive; ? = inconclusive; nt = no result given; ! = not active in a repeat; [ ] = remark or other dose. Sampled rows, rich in hits. Any-hit rate of the full collection: about 2.7%. Calls follow the shape of the dose curve; as a rule, active = well fitted curve in the direction sought with a large enough effect; inconclusive = small, poorly fitted or top-dose-only effect, or another doubt; inactive = no such curve, though single readings can be large; an effect the other way counts as inactive or inconclusive. Potency is read from the fitted curve at half-maximal effect.

SMILES | HTT-AS promoter | HTT promoter inh | GALC G270D act | NTMT1 inhibitor
COc1ccc(CNC(=O)C(=O)Nc2ccccc2OC)cc1 | -16%[11.5 µM] | -25%[11.5 µM] | i | 15%
Cc1ccc(OCC(=O)NCC(c2ccc(Cl)cc2)N2CCCCC2)cc1 (stereo unspecified) | -17% | -30% | i | 79µM*
COc1ccccc1/C=C/c1nc(C#N)c(N2CCCCC2)o1 | -2% | -14% | i | 5%
Cc1cc(-c2ccccc2)nc2c(C(=O)Nc3ccc4c(c3)CCC4)cnn12 | nt | nt | nt | 5%
Cc1cc2oc(=O)c(CC(=O)O)c(C)c2c2occ(-c3ccccc3)c12 | ? | 61% | i | 28µM*
CCC1=C(c2ccc(C)cc2)S(=O)(=O)N=C1N1CCC(C(=O)NCCc2ccc(Cl)cc2)CC1 | -40% | 20µM* | i | 2%
O=[S+]([O-])(Nc1ccc(-c2ccccc2)cc1)c1ccc(NCc2ccc(Cl)cc2O)cc1 | nt | nt | nt | -5%
Cc1nc2cc(-c3cccc(F)c3)nn2c(C)c1CCC(=O)NC(C)c1ccccc1 (stereo unspecified) | -65% | ? | i | ?
C=C1CC/C=C(/CO)C(=O)C[C@@H]2[C@@H]1C[C@@]2(C)COC(C)=O | nt | nt | nt | -7%[57.5 µM]
Cc1ccc(-c2cc3ncc4c(n3n2)-c2ccccc2OC4)cc1 | ? | 41% | i | 11%
COc1cc(/C=C/C(=O)O[C@H]2C[C@@H]3C(C(=O)O)=CO[C@@H](O[C@@H]4O[C@H](CO)[C@@H](O)[C@H](O)[C@H]4O)[C@@H]3[C@H]2C)ccc1O | nt | nt | nt | 0%[29.8 µM]
CCCCc1nnc(-c2cnn(C)c2N)n1CCCn1ccnc1 | nt | nt | nt | 1%[57.5 µM]
C/C(=C/CO)CCC1C(C)CCC2C(C)(C)CCCC12C (stereo unspecified) | nt | nt | nt | 5%[57.5 µM]
O=C1CCCC2CC(Nc3nc4ccccc4o3)CC(c3ccccc3)C12 (stereo unspecified) | nt | nt | nt | -2%
Cc1cccc(-n2cnc3cc(C(=O)N4CCC(Br)CC4)ccc32)c1 | nt | nt | nt | 2%[57.5 µM]
Cn1nnc(-c2ccc(-c3ccc(N4C[C@H](COP(=O)(O)O)OC4=O)cc3F)cn2)n1 | nt | nt | nt | 4%[57.5 µM]
COc1ccc(Nc2cc(C)nc(-n3nc(C)cc3C)n2)cc1Cl | -75% | 13µM* | i | 0%
CCn1c(=N)c(C(=O)NC2CCCCC2)cc2c(=O)n3cccc(C)c3nc21 | -13% | -8% | 28µM* | 1%
O=C1NC(=O)C(c2cnc3ccccn23)=C1c1cn2c3c(cc(F)cc13)CN(C(=O)N1CCCCC1)CC2 | nt | nt | nt | 27µM*!
CN(CCCN1c2ccccc2CCc2ccccc21)CC(=O)c1ccc(Cl)cc1 | 3% | 0% | i | 32µM*
Fc1ccc(-c2ccc(Nc3nc(-c4ccncc4)nc4ccccc34)cc2F)cc1 | nt | nt | nt | -19%
Cc1cn([C@H]2C[C@H](N[S+](=O)([O-])Cc3cc(Cl)cc(Cl)c3)[C@@H](CO)O2)c(=O)[nH]c1=O | nt | nt | nt | 79µM*
CCOc1ccc(CCNC(=O)c2cc3sccc3n2Cc2ccncc2)cc1OCC | nt | nt | nt | 6%
Cn1cnc2c(F)c(Nc3ccc(Br)cc3Cl)c(C(=O)NOCCO)cc21 | -4% | 2% | i | 89µM*!
CSc1ccc(CNC(=O)C2CCCN(S(=O)(=O)N(C)c3ccc(F)cc3)C2)cc1 (stereo unspecified) | -65% | 22µM* | i | 2%
SMILES | HTT-AS promoter | HTT promoter inh | GALC G270D act | NTMT1 inhibitor
CC(C)C(C)(C)C(C)(C)C(C)(C)S | -5%[116 µM] | 10%[116 µM] | i | 32µM*
CN(C)CC=CC(=O)Nc1cc2c(Nc3ccc(F)c(Cl)c3)ncnc2cc1O[C@H]1CCOC1 | -45% | ? | nt | 22µM*
CCCCCCCCCC(=O)N[C@@H](Cc1c[nH]c2ccccc12)C(=O)N[C@H](CC(N)=O)C(=O)N[C@@H](CC(=O)O)C(=O)N[C@@H]1C(=O)NCC(=O)N[C@@H](CCCN)C(=O)N[C@@H](CC(=O)O)C(=O)N[C@H](C)C(=O)N[C@@H](CC(=O)O)C(=O)NCC(=O)N[C@H](CO)C(=O)N[C@@H]([C@@H](C)CC(=O)O)C(=O)N[C@@H](CC(=O)c2ccccc2N)C(=O)O[C@@H]1C | -7% | 0% | nt | 7%[57.5 µM]
CCOc1ccccc1N1CC(c2nc3ccccc3n2CCCCOc2cc(C)ccc2C)CC1=O (stereo unspecified) | -15% | -6% | i | 89µM*
Cc1ccc(OCCn2c(CCNC(=O)c3cc([N+](=O)[O-])ccc3[N+](=O)[O-])nc3ccccc32)cc1 | nt | nt | nt | 0%
CCc1ccc(CNC(=O)c2ccc(NC(=O)N3CCSc4ncccc43)cc2)cc1 | -16% | -27% | i | 5%
COc1ccc(C(=O)NCCn2cc(SCc3cccc(F)c3)c3ccccc32)cc1OC | -58% | 25µM* | i | -12%
